# Assay outcomes as filed in PubChem.
# KB-V1 MDR tox – KB-V1 MDR subline cytotoxicity; KB-V1 MDR cells viability, CellTiter-Glo, 72 h; Potency, µM (series often up to 46.1 µM), usual class: cytotoxic; actives 3.4% (n = 400,000); further: on the % scale 0 is the no-effect control and ±100 the full control effect; nearly all actives have a fitted effect of over 60% in size
#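 KB-V1 MDR subline cells in DMEM (phenol-red free, 10% FBS) exposed to compounds in qHTS concentration series for 72 h at 37 degrees C. Viability read by CellTiter-Glo luminescence; concentration-effect curves fitted after normalization and correction.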
# HT1080 IDH1KD tx – toxicity to HT-1080 IDH1 knockdown cells (counter line); HT-1080 IDH1 knockdown viability, ATP luminescence, 48 h; Potency, µM (series often up to 46.1 µM), inactives show at the top dose activity, negative = toxicity, actives largely listed as cytotoxic; actives 2% (n = 360,000); AID 686971;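 further: 0% = DMSO wells and -100% = cell-free medium wells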
#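 Cytotoxicity counter-line: IDH1KD HT-1080, 48 h, CellTiter-Glo. Curves classed by r2, magnitude and activity.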
# ATXN2 expr inh – inhibitors of ATXN2 expression. HEK-293 ATXN2-luciferase reporter, luminescence, 24 h. Potency, µM (titrated, usually from 57 µM), for the others: top-dose activity change, negative = inhibition, hits mostly inhibitors. actives 0.72% (n = 360,000); further: on the % scale 0 is the no-effect control and ±100 the full control effect; nearly all actives have a fitted effect of over 55% in size
#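 qHTS (up to 57 uM final) was run with 24 h compound exposure of reporter cells at 37 °C. Each well was multiplexed: SteadyGlo luminescence measured ATXN2-luciferase expression after a fluorogenic Gly-Phe-AFC viability readout (25 uM final).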
# KB-3-1 tox – KB-3-1 parental cell cytotoxicity; Potency, µM (highest dose often 46.1 µM), actives largely listed as cytotoxic; actives 1.4% (n = 400,000); KB-3-1 viability, CellTiter-Glo ATP luminescence, 72 h; further: on the % scale 0 is the no-effect control and ±100 the full control effect; nearly all actives have a fitted effect of over 60% in size
#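 72 h, 37 °C compound treatment of KB-3-1 parental cells; CellTiter-Glo added, 10 min, luminescence read. Data corrected against DMSO-only plates and normalized before curve fitting.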
# S2 tox – viability counter-screen for ATXN expression inhibitors. AID 651635. Potency, µM (top dose mostly 56.7 µM), actives largely listed as cytotoxic. S2 cells (HEK-293 line with an ATXN2-luciferase reporter) viability, CellTiter-Fluor protease fluorescence, 24 h. actives 0.49% (n = 400,000); further: nearly all actives have a fitted effect of over 40% in size
# HT1080-NT tox – kills 2HG-producing HT-1080-NT fibrosarcoma cells | HT-1080-NT fibrosarcoma viability, CellTiter-Glo ATP luminescence, 48 h | Potency, µM (series often up to 46.1 µM), for the others: top-dose activity, negative = less viability, actives largely listed as cytotoxic | actives 1.6% (n = 360,000) | AID 686970;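 further: NT is the 2HG producing partner of a matched IDH1 knockdown line; 0% = DMSO-treated cells and -100% = media-only wells without cells; nearly all actives have a fitted effect of over 55% in size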
#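 Viability by CellTiter-Glo luminescence after 48 h compound exposure at 37C of HT-1080-NT cells (750/well, RPMI, 5% FBS). % activity scaled between DMSO wells and medium-only wells, then curve-fitted and categorized by curve class.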
# Active calls of the source: *; i = inactive; ? = inconclusive; nt = no result shown; [ ] = dose if it differs, or a comment. Shown are actives, neighbours in structure and some others; about 6.2% of the full set was active somewhere. The call rests on the fitted dose curve; in most records, active means well fitted curve in the direction sought with a large enough effect; inconclusive means small, poorly fitted or top-dose-only effect, or another doubt; inactive means no such curve, though single readings can be large; an effect the other way counts as inactive or inconclusive. Potency means the concentration at half of the fitted maximal effect.
SMILES,KB-V1 MDR tox,HT1080 IDH1KD tx,ATXN2 expr inh,KB-3-1 tox,S2 tox,HT1080-NT tox
CNC(=O)c1ccccc1NC(=O)c1cccc(S(=O)(=O)N2CCC(C)CC2)c1,?,-11%,-21%,i,i,-9%
COc1cc(OC)c(OC)cc1CN1CCCC(c2[nH]ncc2-c2cccc(C(F)(F)F)c2)C1 (centres undefined),nt,nt,nt,nt,i,nt
O=[N+]([O-])c1cc(-c2nc(-c3ccccc3)no2)ccc1NC1CCCCC1,?,nt,9%,i,i,nt
COCCNC(=O)c1cc(-c2ccccc2OC)on1,?,-24%,32%,9.2µM*,i,?
Cc1ccccc1Oc1nc2c(C)cccn2c(=O)c1/C=C(\C#N)C(=O)NC1CCS(=O)(=O)C1 (centres undefined),i,13µM*,-31%,i,?,?
Cc1cccc(C(=O)Nc2ccccc2C(=O)OCc2c(C)noc2C)c1,3.3µM*,-1%,-11%,i,i,9%
S=C1NCCc2ccc(Cl)cc2C1c1ccccc1Cl (centres undefined),i,-26%,-21%,i,i,-16%
Cc1ccccc1CN1C(=O)c2ccccc2Sc2ccc(C(=O)NCCN3CCOCC3)cc21,i,-29%,-26%,i,i,-29%
CC(NC(=O)c1c2c(nc3ccccc13)C(=O)N(C1CCCCC1)C2)c1ccccc1 (centres undefined),i,nt,nt,i,nt,nt
Cc1ccc(S(=O)(=O)NCCCNC(=O)c2ccccc2)cc1,18µM*,2%,3%,i,i,10%
N#Cc1ccccc1NC(=O)C(=O)NCC(c1cccnc1)N1CCN(c2ccccc2)CC1 (centres undefined),i,nt,2%,i,i,nt
CCOc1cc(CNc2ccc(N3CCCCC3)cc2)cc(Br)c1OCC(=O)NC(C)(C)C,15µM*,-5%,-17%,i,i,-11%
CSc1ccc(CN(C)Cc2nc3cc(C(F)(F)F)ccc3c(=O)[nH]2)cc1,23µM*,-2%,-19%,i,i,-1%
COc1ccc(NC(=O)C(C)N2Cc3ccccc3C2=O)cc1OC (centres undefined),i,nt,nt,i,nt,nt
Cc1cccc(C)c1Nc1c(-c2ccsc2)nc2ncccn12,12µM*,?,-3%,i,i,-13%
Oc1ccccc1N1CCN(c2ncnc3scc(-c4ccccc4)c23)CC1,?,?,-24%,?,i,?
Cc1ccc(-n2nnnc2SCC(=O)N2CCc3ccccc3C2)cc1,i,3%,6%,i,i,0%
Cc1cccc2c(=O)cc(CSc3ccccc3NC(=O)c3cccc(Cl)c3)[nH]c12,i,nt,-8%,i,32µM*,nt
Cc1ccc(-c2csc(=Nc3ccccc3)n2Cc2ccc3c(c2)OCO3)cc1,i,nt,36%,i,i,nt
COc1ccccc1NC(=O)Cn1cnc2sc(C)c(S(=O)(=O)N3CCCCC3)c2c1=O,9.2µM*,13%,3%,i,i,16%
Fc1ccccc1-c1ccc(/C=N/Nc2nc3ccccc3[nH]2)o1,?,26µM*,nt,?,i,?
COC(=O)Nc1ccc(S(=O)(=O)N2CCCc3ccccc32)cc1,1.2µM*,1.4µM*,-10%,1.5µM*,?,8.9µM*
Cc1cnc(-n2ncc(C(=O)NCCN3CCOCC3)c2C2CC2)nc1-c1cccs1,nt,nt,nt,nt,i,nt
CCOc1ccc(/C=C/C(O)=C2/C(=O)NC3(C)CC2c2ccccc2O3)cc1OC (centres undefined),?,?,-12%,?,?,-24%
COc1ccc(C(=O)N2CCC3(CC2)c2ccccc2[C@@H](NC(=O)c2ccccn2)[C@@H]3OC)c(O)c1,nt,nt,nt,nt,i,nt
SMILES,KB-V1 MDR tox,HT1080 IDH1KD tx,ATXN2 expr inh,KB-3-1 tox,S2 tox,HT1080-NT tox
COc1ccccc1CC(=O)Nc1ccc2nc(Nc3cccc(C(F)(F)F)c3)cc(C)c2c1,?,nt,0%,?,i,nt
CCOCc1cnc(C)nc1NCC(=O)c1c(C)[nH]c2cc(C)ccc12,i,-2%[9.24 µM],1%,16µM*,i,?
COc1cc(-c2coc3c(C(=O)NCc4ccccc4)cccc23)ccc1O,i,?,-38%,i,?,18µM*
O=C(Cn1cnc2c(nnn2Cc2ccc(F)cc2)c1=O)N1CCCc2ccccc21,16µM*,1%,-5%,i,?,3%
CSc1nc(Cl)c(Cc2ccc(OC(C)C)cc2)c(N2CCOCC2)n1,?,?,-27%,9.2µM*,i,-27%
O=C(c1cc2nc(-c3ccccc3)cc(-c3ccccc3)n2n1)N1CCN(C(=O)c2ccco2)CC1,21µM*,-26%,-38%,?,i,-29%
Cc1ccc2nc(-c3cccc(Br)c3)cc(C(=O)NC3=NCCS3)c2c1,i,-7%,20%,i,i,-15%
NC(=S)NN=C1Cc2cccc3cccc1c23,1.3µM*,15%,-11%,1.3µM*,i,3%
CC(C)[C@H]1c2ccc(F)cc2CC[C@@]1(CCN(C)CCCc1nc2ccccc2[nH]1)OC(=O)C1CC1,21µM*,nt,nt,?,nt,nt
Cc1cc(C)c(S(=O)(=O)c2ccccc2C)c(Oc2ccccc2)n1,21µM*,-2%,-7%,?,?,2%
Cc1ccc2[nH]c(CSc3nnc(C)s3)cc(=O)c2c1,i,nt,7%,i,i,nt
CCc1ccccc1NC(=O)Cc1c(C(=O)O)[nH]c2ccc(Cl)cc12,i,nt,-6%,i,i,nt
COc1ccc(-c2nnc(SCC(=O)Nc3cccc(Cl)c3)o2)cc1,16µM*,-30%,54%,?,i,?
Nc1nc2c(ncn2-c2ccccc2)c(=O)[nH]1,i,-2%,-9%,i,?,-4%
Cc1ccc2oc(-c3ccc(C)c(NC(=O)COc4ccc(Cl)cc4C)c3)nc2c1,i,nt,nt,?,nt,nt
CCc1nnc(N/N=C/c2ccc(O)c(OC)c2)n1N,i,-11%,3%,i,i,-28%
O=C(Nc1ccccc1N1CCCC1)c1cccc(-c2cc3ccccc3oc2=O)c1,3.7µM*,-11%,13%,i,i,-19%
CC1CCN(C(=O)C(NS(=O)(=O)c2cccc3nsnc23)C(C)C)CC1 (centres undefined),i,-5%,4%,i,i,0%
